Results taken from PubChem BioAssay (NCATS).
Records with an inconclusive call do not appear. A call without a number means that no potency is given here. Activity calls are given as the source filed them. Calls come from the whole dose curve; as a rule, active = well fitted cell-killing curve with a large enough effect; inconclusive = small, poorly fitted or top-dose-only effect; inactive = flat fitted curve, though single readings scatter.
Potency is the fitted concentration of half-maximal effect.

Test: Cell Viability - LYMP2-023 (AID 975); note: nearly all actives have a fitted effect of over 55% in size
Conditions: LYMP2-023 lymphoblastoid cell viability; series mostly up to 92.2 µM
Source text: NIH Chemical Genomics Center [NCGC]
NIH Molecular Libraries Screening Centers Network [MLSCN]
National Institutes of Environmental Health Sciences [NIEHS]
National Toxicology Program [NTP]
We have developed a 1536-well cell-based assay for quantitative high throughput screening (qHTS) against a number of cell lines to determine in vitro cytotoxicity of small molecules. This particular assay uses a human lymphoblastoid cell line (LYMP2-023) purchased from Coriell Institute for Medical Research.
NCGC Assay Protocol Summary:
The CellTiter-Glo luminescent cell viability assay (Promega) is a homogeneous method to measure the number of viable cells in culture. The end point readout of this assay is based on quantitation of intracellular ATP, an indicator of metabolic activity, using the luciferase reaction. Luciferase catalyzes the oxidation of beetle Luciferin to oxyluciferin and light in the presence of ATP. The luminescent signal is proportional to amount of ATP present.
Using the CellTiter-Glo luminescent cell viability assay, the amount of cellular ATP was measured in the lymphoblastoid cell line with complete culture medium following compound treatment for 24 hours. The assay was performed in opaque white Kalypsys 1536-well plates. In the screen, tetraoctylammonium bromide was used as positive control. Library compounds were measured for their ability to cause acute toxicity in the cell line, as reflected by a decrease in intracellular ATP levels, in a concentration-dependent manner. […] AC50 values were determined from concentration-response data modeled with the standard Hill equation.
qHTS protocol for CellTiter Glo lymphoblastoid cellular assay
[Step] [Parameter] [Value] [Description]
1. Reagent; 5 uL; 2500 lymphoblastoid cells/well
2. Time; 5 hr; 37 C incubation
4. Controls; 23 nL; Tetraoctylammonium bromide 6.4pM to 92 uM
5. Time; 24 hr; 37 C incubation
6. Reagent; 5 uL; CellTiter Glo reagent
7. Time; 30 min; Room Temperature
8. Detection; Luminescence; Viewlux plate reader
Keywords: cell viability, cytotoxicity, lymphoblastoid cell line, luminescence, NTPHTS, NTPHTS_NCGC, NIEHS, DSSTox, MLSMR, MLSCN, NIH Roadmap, qHTS, NCGC
In the case of `N=C1N=C(N)c2cc3ccccc3cc21`, the Potency was 39.8 µM (active). With `c1ccc2sc(SSc3nc4ccccc4s3)nc2c1` the Potency was “inactive”. For `COc1cc(CNC(=O)CCCC/C=C/C(C)C)ccc1O`, the Potency was “inactive”. For `NCCO`, the Potency was “inactive”. In the case of `COc1cc(/C=C/C(=O)CC(=O)/C=C/c2ccc(O)c(OC)c2)ccc1O`, the Potency was 50.1 µM (active). In the case of `CN1CCC[C@H]1c1cccnc1`, the Potency was “inactive”. In the case of `S=c1[nH]c2ccccc2s1`, the Potency was “inactive”. With `CC(C)NCC(O)COc1cccc2ccccc12` (stereo not drawn) the Potency was “inactive”. In the case of `O=C(O)c1cc(O)c(O)c(O)c1`, the Potency was “inactive”. In the case of `O=C(O)/C=C\C(=O)O`, the Potency was “inactive”. With `CCCCCCCCCCCCCCCCCC(=O)O` the Potency was “inactive”. With `Nc1ccc(O)c([N+](=O)[O-])c1` the Potency was “inactive”. In the case of `CCCOC(=O)c1ccc(O)cc1`, the Potency was “inactive”. With `Nc1nc2ccc([N+](=O)[O-])cc2s1` the Potency was “inactive”. In the case of `CN(C)CCC(c1ccc(Cl)cc1)c1ccccn1` (stereo not drawn), the Potency was “inactive”. With `CN(C)c1ccc(N=NS(=O)(=O)O)cc1` the Potency was “inactive”. In the case of `Nc1ccc(O)c(C(=O)O)c1`, the Potency was “inactive”. With `O=c1cc(-c2ccccc2)oc2ccccc12` the Potency was “inactive”. With `CC1(C)S[C@@H]2[C@H](NC(=O)[C@H](N)c3ccccc3)C(=O)N2[C@H]1C(=O)O` the Potency was “inactive”. For `Nc1ccc([N+](=O)[O-])cc1O`, the Potency was “inactive”. With `Oc1ccccc1O` the Potency was “inactive”. With `CN(C)c1ccc(C(=C2C=CC(=[N+](C)C)C=C2)c2ccccc2)cc1` the Potency was 0.398 µM (active). With `C#C[C@]1(O)CC[C@H]2[C@@H]3CCc4cc(O)ccc4[C@H]3CC[C@@]21C` the Potency was “inactive”.
